Among all 2,100 compounds or so, about 320 (15%) were called active. Not shown: some 52% with an inconclusive outcome. This is one part of the list. Values without a mark were called inactive. The call rests on the fitted dose curve; in most records, active means well fitted cell-killing curve with a large enough effect; inconclusive means small, poorly fitted or top-dose-only effect, or effect the other way; inactive means flat fitted curve, though single readings scatter.
Assay: Viability Counterscreen for CMV-Luciferase Assay of Inhibitors of ATXN expression; further: nearly all actives have a fitted effect of over 55% in size
Conditions: HEK-293 CMV-luciferase cells viability, protease fluorescence, 24 h; activity change, negative = cytotoxicity: at the top concentration
From the text: PI: Daniel Scoles Ph.D. University of Utah School of Medicine, Salt Lake City, Utah MLPCN Grant: NS073009 Spinocerebellar ataxia type 2 (SCA2) is a multisystem neurodegenerative disease caused by a dominantly acting mutation leading to expansion of a polyQ domain in the ataxin-2 protein (ATXN2). SCA2 patients develop progressive ataxia and later lose function in other neuronal systems. Prominent parkinsonian signs develop in some patients. Like many neurodegenerative disorders, no symptomatic or disease-modifying treatments are known. The primary objective of the proposed research is to identify compounds inhibiting ATXN2 expression and to test them for efficacy in SCA2 mouse models. We have developed a cell-based assay paired with an in vivo mouse model using identical luciferase expression constructs. This approach takes advantage of an ATXN2-luciferase transgene, with the luciferase gene flanked by the upstream and downstream portions of the ATXN2 gene. Here we describe a 5-7 dose quantitative high thoroughput screen (qHTS) for compounds lowering ATXN2 expression. We screened the NIH Molecular Libraries Small Molecule Repository (MLSMR) and NCGC's mechanistically annotated (MIPE) and drug repurposing (NPC) collections of compounds for lowering expression of an ATXN2-luciferase reporter in HEK-293 cells. The assay is a multiplexed cell viability assay to ensure target reduction in the absence of cytotoxicity. Secondary qHTS assays included a CMV-luciferase reporter expressed in HEK-293 cells as well as a biochemical assay using recombinant luciferase to detect inhibitors of the reporter enzyme. Compounds that inhibit ATXN2 expression but is not cytotoxic were selected for confirmatory and secondary screens.
PROTOCOL TABLE (as described by Inglese J, Shamu CE and Guy RK. 2007) SEQUENCE No. (e.g., 1, 2, 3, etc.); […] (e.g., Cells, Incubation, Reagent, etc.); VALUE; DESCRIPTION. 1; Cells; 4 uL; white, solid bottom, 1536-well Greiner assay plate. 2; Incubation; 2 hr; 37 degree C in 5% humidified CO2. 3; Compounds; 23 nL; Kalypsis pintool (Wako USA) equipped with a 1536-well pin head. 4; Incubation; 24 hr; 37 degree C in 5% humidfified CO2. 5; Reagent; 1 uL; Gly-Phe-7-Amino-4-trifluoromethylcoumarin. 6; Incubation; 30 min; 37 degree C in 5% humidfified CO2. 7; Detection; Fluorescence; Viewlux plate reader (PerkinElmer). 8; Reagent; 3 uL; SteadyGlo luciferase solution (Promega). 9; Incubation; 5 min; room temperature. 10; Detection; Luminescence; ViewLux plate reader (PerkinElmer). NOTES (numbers refer to Sequence numbers above) 1. HEK-293 cells expressing CMV-luciferase reporter (designated as SC cells) were suspended in phenol-red free DMEM and dispensed in assay plates using a Multidrop Combi dispenser (Thermo Fisher Scientific). 2. Assay plates were incubated. Evaporation was prevented by covering assay plates with metal lids containing holes to allow gas diffusion. 3. Compounds were added in a dose response manner with the final concentrations of 57, 11.4, 2.28, 0.46, 0.091, 0.018, 0.0037 uM. Vehicle-only plates, with DMSO being pin-transferred to columns 5-48, were inserted uniformly at the beginning and the end of each library to monitor and record any shifts in assay performance. 5. 125 uM Gly-Phe-7-Amino-4-trifluoromethylcoumarin (MP Biomedicals) working concentration was used at a final concentration of 25 uM. 7. To assess cell viability; the assay plates were read using the ViewLux high-throughput CCD imager (PerkinElmer), wherein single end-point fluorescence measurement was acquired (excitation 405/10; emission 540/25 nm). 8. Detection reagent SteadyGlo Luciferase (Promega) was added to the assay plate. 10. Luminescence is then measured on the ViewLux imager equipped with a clear emission filter using a 2 sec exposure. […]
On the % scale 0 is the no-effect control and ±100 the full control effect; potency means the concentration at half of the fitted maximal effect.

SMILES	Potency	activity change, negative = cytotoxicity
C/C(=N\NC(=O)c1cc(C2CC2)nc2ccccc12)c1ccc(O)cc1O	–	8.57% [at 57.5 µM]
COc1cc(Br)cc(/C=N/NC(=O)Cc2ccccc2)c1O	–	19.4%
CC(=O)N1CCCc2cc(S(=O)(=O)N3CCCC(C(=O)N4CCN(c5cc(C)ccc5C)CC4)C3)ccc21 (centres undefined)	–	-28.6%
Cc1cccc(N2CCN(S(=O)(=O)c3ccc4c(c3)C(C)(C)C(=O)N4C)CC2)c1C	–	6.54% [at 57.5 µM]
Fc1ccc2[nH]c3c(N4CCSCC4)ncnc3c2c1	17.8 µM (active)	–
COc1ccc(-c2cc(C3CCN(c4ccc(C(C)=O)cc4[N+](=O)[O-])CC3)[nH]n2)cc1	14.1 µM (active)	–
CNc1ccc(Br)cc(C(=O)/C=C/c2ccc3c(c2)OCO3)c1=O	–	-14.4%
COc1cc(C#Cc2c(-c3cncn3C)n(C)c3ccc(-c4cnc(N5CCOCC5)nc4)cc23)cc(OC)c1	–	-23.6%
Cc1ccc(C(=O)N(CCCN(C)C)c2nc3ccc(Cl)cc3s2)cc1C	22.4 µM (active)	–
O=S(=O)(c1ccc(F)cc1)c1snnc1-c1ccccc1	10 µM (active)	–
COc1ccc(-c2nc(CN3CCN(c4ncnc5ccccc45)CC3)c(C)o2)c(OC)c1	–	-25.7%
CCOC(=O)N1CCN(c2ccnc3cc(Cl)ccc23)CC1	–	13.1%
OCCN(Cc1ccccc1)CC(O)COc1ccc(-c2ccccc2)cc1 (centres undefined)	–	-8.58% [at 57.5 µM]
N#Cc1c(N)n(C2OC(CO)C(O)C2O)c2ncnc(N)c12 (centres undefined)	1.41 µM (active)	–
CCCCC1C(=O)CC[C@H]2[C@@H]1CC(=O)[C@@H]2C/C=C\CCCC(=O)O (some centres undefined)	–	-4.83%
O=C(CCN1C(=O)C2CC=CCC2C1=O)Nc1nc(-c2ccc(F)c(F)c2)cs1 (centres undefined)	–	-9.32% [at 57.5 µM]
COc1ccc(-c2csc(NC(=O)C3CCN(c4ncnc5sc(C)c(C)c45)CC3)n2)cc1OC	8.91 µM (active)	–
CCOc1ccccc1C(=O)Nc1ccc2nc(N3CCN(c4ncccn4)CC3)cc(C)c2c1	–	27.6% [at 57.5 µM]
COc1ccc2c(c1)[nH]c1c(=O)n(/N=C/C3C(C)C=C(C)CC3C)c(=O)[nH]c12 (centres undefined)	20 µM (active)	–
Cc1ccnc(NC(c2ccccc2)c2ccc3cccnc3c2O)c1 (centres undefined)	–	-17.1% [at 57.5 µM]
CCn1c2ccccc2c2cc(NC(=O)COC(=O)C3CCC(=O)N3)ccc21 (centres undefined)	–	-17.1% [at 57.5 µM]
O=C(CN1CCCc2ccccc21)N/N=C/c1ccccc1O	–	-29.9%
COc1ccc(Cl)cc1C(=O)Nc1ccccc1N1CCN(C(=O)C(C)C)CC1	–	-29.9% [at 57.5 µM]
CN(C)CCNC(=O)c1cccc(-c2cnc3c(NC=O)cc(/C=C/c4ccccc4)cn23)c1	28.2 µM (active)	–
O=C(c1ccc(S(=O)(=O)c2cccc(Cl)c2)c([N+](=O)[O-])c1)N1CCN(Cc2ccccc2)CC1	15.8 µM (active)	–

SMILES	Potency	activity change, negative = cytotoxicity
COc1cccc(S(=O)(=O)NCc2ccc(C(=O)Nc3cccc(Cl)c3)cc2)c1	15.8 µM (active)	–
CCOC(=O)Cn1cc(C(=O)c2ccco2)c2ccccc21	–	0.882%
O=C(N/N=C/c1cc([N+](=O)[O-])ccc1O)c1ccc(COc2ccc3c(c2)CCC3)o1	11.2 µM (active)	–
CCOC(=O)c1cnc(-n2nc(C)cc2C)nc1NC1CCCC1	–	-7.03%
COc1ccc(CNC(=O)c2ccc(-c3cccnc3)c3ccoc23)cc1OC	–	-3.64% [at 57.5 µM]
CN1OC[C@@H]2CN[C@H](c3ccc(-c4cc5ccccc5o4)cc3)C[C@@H]21	–	-1.7% [at 57.5 µM]
Cc1c(N/N=C(\C#N)C(=O)c2ccccc2)c(=O)n(-c2ccccc2)n1C	11.2 µM (active)	–
CC1(C(=O)NCc2ccco2)CCN1C(=O)C1(c2ccccc2)CC1 (centres undefined)	–	-2.99%
CCOc1ccccc1NC(=O)N1CCC(c2nc3ccccc3[nH]2)CC1	–	-9.53%
Cc1ccc(Sc2nnc(Cc3ccccc3)c3ccccc23)cc1	–	-19.3% [at 57.5 µM]
Cc1ccc2c(CC(=O)NNC(=O)c3ccccc3O)coc2c1	–	-9.69%
CC1CCN(C(=O)c2cc3nc(-c4ccccc4)cc(-c4ccccc4)n3n2)CC1	–	26.5%
OC1(c2ccc(Cl)cc2)CCN(Cc2c[nH]c3ccccc23)CC1	–	-9.54%
Clc1ccc(SCc2cc(N3CCOCC3)nc(-c3ccccn3)n2)cc1	17.8 µM (active)	–
COc1ccc(N2CCN(c3cc(C)nc4ccc(OC)cc34)CC2)cc1	–	-27.2%
COc1ccc(-n2nc(C(=O)NCC(=O)Nc3cccc(Cl)c3)c3ccccc3c2=O)cc1OC	–	-8.61% [at 57.5 µM]
O=C(COC(=O)c1cc([N+](=O)[O-])ccc1N1CCOCC1)Nc1ccc(Cl)cn1	14.1 µM (active)	–
CCCOCc1ccc(O)c2ncccc12	–	-7.03% [at 57.5 µM]
O=C(Nc1cccc(Br)c1)Oc1cccc2cccnc12	–	-12.5% [at 57.5 µM]
O=C(C(Br)=Cc1ccccc1)c1ccccc1	7.94 µM (active)	–
COc1ccc(NC(=O)N2CCN(c3nc(-c4cccc(OC)c4)cs3)CC2)cc1	–	-19.1%
Cn1ncc2c(Nc3cccc(Cl)c3)nc(Nc3cccc(Cl)c3)nc21	–	-16.3% [at 57.5 µM]
CC1(C)c2[nH]c3ccccc3c2C[C@H]2C(=O)N(Cc3ccccc3F)C(=O)N21	–	-10.7% [at 57.5 µM]
Cc1c(C(=O)N2c3ccccc3Sc3ccccc32)cccc1[N+](=O)[O-]	–	-15.4% [at 57.5 µM]
